# Measured values from PubChem BioAssay (Tox21).
# Results filed as inconclusive are left out. Calls of active or inactive are those of the source. Calls come from the whole dose curve; as a rule, active = well fitted activation curve with a large enough effect in the repeat runs; inconclusive = weak or mixed curves; inactive = flat fitted curve, though single readings scatter.
# Test: A CellTox Green Cytotoxicity Assay to monitor cytotoxicity in HEK293 cells - 16 hour (AID 1224888); note: nearly all actives have a fitted effect of over 35% in size
# Details: CellTox Green fluorescence; series mostly up to 76.8 µM; activity change: at the top concentration
# Source text: National Center for Advancing Translational Sciences [NCATS]
# NIH Chemical Genomics Center [NCGC]
# U.S. Environmental Protection Agency [EPA]
# National Institutes of Environmental Health Sciences [NIEHS]
# National Toxicology Program [NTP]
# Cell-based models are critical for drug discovery. Determining the natural cytotoxic effects resulting from test compounds is an essential research activity. A CellTox Green Cytotoxicity Assay to monitor cytotoxicity in real time of continues cell culture during 40 hours of the compound treatment was used to screen Tox21 10K library compounds in Hek293 cells. CellTox Green Cytotoxicity Assay is a nonlytic, homogeneous, biofluorescent method to measure cytotoxicity in cell culture after experimental manipulation. The assay system uses a proprietary asymmetric cyanine dye that is excluded from viable cells but preferentially stains the dead cell's DNA. […] Viable cells produce no appreciable increases in fluorescence. Therefore, the fluorescence signal produced by the binding interaction with dead cell DNA is proportional to cytotoxicity.
# The mixture of Hek293 cell suspension and reagents were dispensed at 600cells/6 ul/well in 1536-well tissue culture treated black solid bottom plates using a Multidrop dispenser. After the assay plates were incubated at a 37 C/5% CO2 incubator for 5 hours, 23 nL of compounds dissolved in DMSO, positive and negative controls was transferred to the assay plate by a pintool work station. The plates were incubated at 37 C for 40 hours. The fluorescence intensity were measured at 0h, 8h, 16h, 24h, 32h and 40h time points using ViewLux plate reader during compound treatment.
# % is set by controls: 0 for no effect and ±100 for the full control effect; potency is the fitted concentration of half-maximal effect.
Structure (SMILES),activity change,Potency
CN(Cc1ccc(C(C)(C)C)cc1)Cc1cccc2ccccc12,"16.3% [at 35.3 µM, active compounds read high] (inactive)",
CCCCO,0.158% (inactive),
COc1cccc(N(C)C(=S)Oc2ccc3c(c2)CCCC3)n1,"-0.452% [at 35.3 µM, active compounds read high] (inactive)",
Cc1[nH]c(C)c(Cl)c(=O)c1Cl,"-2.28% [at 15.8 µM, active compounds read high] (inactive)",
CC(=O)c1ccc2c(c1)N(CCCN(C)C)c1ccccc1S2,"2.69% [at 35.3 µM, active compounds read high] (inactive)",
CC(C)OC(=O)C(C)N(C(=O)c1ccccc1)c1ccc(F)c(Cl)c1 (stereo not given),21.8% (inactive),
CCCCCCCCCOS(=O)(=O)O,-3.56% (inactive),
CCCCCCCCCCCc1ccccc1,-4.61% (inactive),
NC(N)=NCCC[C@H](N)C(=O)O,"-19.2% [at 6.97 µM, active compounds read high] (inactive)",
OC(C#CCN1CCCC1)(c1ccccc1)c1ccccc1,"1.36% [at 35.3 µM, active compounds read high] (inactive)",
COc1cc(C(=O)OCCCN2CCCN(CCCOC(=O)c3cc(OC)c(OC)c(OC)c3)CC2)cc(OC)c1OC,"19.2% [at 35.3 µM, active compounds read high] (inactive)",
CCCCC/C=C\C/C=C\CCCCCCCC(=O)NC(C)c1ccccc1 (stereo not given),"1.15% [at 35.3 µM, active compounds read high] (inactive)",
CN1C[C@H]2c3ccccc3Oc3ccc(Cl)cc3[C@@H]2C1,"12.6% [at 35.3 µM, active compounds read high] (inactive)",
CCC(C)O (stereo not given),-2.6% (inactive),
CN(C)c1ccc(CCO)cc1,-1.54% (inactive),
CCCCC1=NC2(CCCC2)C(=O)N1Cc1ccc(-c2ccccc2-c2nn[nH]n2)cc1,"3.11% [at 35.3 µM, active compounds read high] (inactive)",
OCc1cc(C(O)CNCCCCCCOCCCCc2ccccc2)ccc1O (stereo not given),"15.4% [at 35.3 µM, active compounds read high] (inactive)",
O=C(O)CNCC(=O)O,"2.15% [at 6.97 µM, active compounds read high] (inactive)",
CCCCCCOC(=O)NC(=N)c1ccc(NCc2nc3cc(C(=O)N(CCC(=O)OCC)c4ccccn4)ccc3n2C)cc1,"1.75% [at 35.3 µM, active compounds read high] (inactive)",
C=CC1CC2C=CC1C2 (stereo not given),-4.58% (inactive),

Structure (SMILES),activity change,Potency
C=CCOc1ccccc1OCC(O)CNC(C)C (stereo not given),"-0.417% [at 35.3 µM, active compounds read high] (inactive)",
COc1cc(Cl)c(OC)cc1N,-3.22% (inactive),
CCOC(=O)C(=O)CCc1ccccc1,"1.02% [at 35.3 µM, active compounds read high] (inactive)",
CCCCC(=O)OCC(=O)[C@H]1[C@H](C)C[C@H]2[C@@H]3C[C@H](F)C4=CC(=O)C=C[C@]4(C)[C@@]3(F)[C@@H](O)C[C@@]21C,"0.684% [at 35.3 µM, active compounds read high] (inactive)",
CCCC(=O)Nc1ccc(O)c(C(C)=O)c1,"0.951% [at 35.3 µM, active compounds read high] (inactive)",
C=C(C)C(=O)OCCO,-11% (inactive),
CCCCC(CC)CN1C(=O)C2C3C=CC(C3)C2C1=O (stereo not given),29% (inactive),
CC(C)O.CC(C)O.CCOC(=O)/C=C(\C)O.CCOC(=O)/C=C(\C)O.[Ti],-4.06% (inactive),
O=C(Nc1ccccc1)c1ccccc1O,14.3% (inactive),
Cc1oc2c(NC(=O)c3c(Cl)cccc3Cl)cccc2c1C(C)(C)O,3.5% (inactive),
C#Cc1cccc(Nc2ncnc3cc(OCCOC)c(OCCOC)cc23)c1,"2.52% [at 35.3 µM, active compounds read high] (inactive)",
CCCCC(CC)COC(=O)CCCCCCCCC(=O)OCC(CC)CCCC (stereo not given),-15.6% (inactive),
CCCCCCCCCCCCCCCCOS(=O)(=O)O,,21.3 µM (active)
Cc1ccc(C(C)OC(=O)C2(C)CCC(C(=O)O)C2(C)C)cc1 (stereo not given),"-6.49% [at 35.3 µM, active compounds read high] (inactive)",
C=CC(=O)OCCOCCOCCOCCOC(=O)C=C,,inactive
Nc1ccc(S(=O)(=O)Nc2ccccc2)cc1,"2.63% [at 35.3 µM, active compounds read high] (inactive)",
O=C(Nc1ccc(S(=O)(=O)N2CCOCC2)cc1)c1cc(Cl)ccc1NS(=O)(=O)c1ccc(Cl)s1,,23.9 µM (active)
CN(C)c1ccc(C(c2ccccc2)c2ccc(N(C)C)cc2)cc1,-16% (inactive),
C=CC(=O)OCCOCCOC(=O)C=C,13.3% (inactive),
O=C(O)c1ccco1,-2.64% (inactive),
